GLP1R inv ag: inverse agonists of human GLP-1 receptor; P43220; HEK293 GLP-1R CRE-luciferase, luminescence, 24 h; GLP-1R form is constitutively active; Potency, µM (doses to about 38.3 µM), without a hit: top-dose activity change, negative = inhibition, most hits filed as inhibitors; 1.6% of 410,000 active; AID 624417; further: potency means the concentration at half of the fitted maximal effect; on the % scale 0 is the no-effect control and ±100 the full control effect; nearly all actives have a fitted effect of over 55% in size
Target sequence (P43220 whole entry, looked up): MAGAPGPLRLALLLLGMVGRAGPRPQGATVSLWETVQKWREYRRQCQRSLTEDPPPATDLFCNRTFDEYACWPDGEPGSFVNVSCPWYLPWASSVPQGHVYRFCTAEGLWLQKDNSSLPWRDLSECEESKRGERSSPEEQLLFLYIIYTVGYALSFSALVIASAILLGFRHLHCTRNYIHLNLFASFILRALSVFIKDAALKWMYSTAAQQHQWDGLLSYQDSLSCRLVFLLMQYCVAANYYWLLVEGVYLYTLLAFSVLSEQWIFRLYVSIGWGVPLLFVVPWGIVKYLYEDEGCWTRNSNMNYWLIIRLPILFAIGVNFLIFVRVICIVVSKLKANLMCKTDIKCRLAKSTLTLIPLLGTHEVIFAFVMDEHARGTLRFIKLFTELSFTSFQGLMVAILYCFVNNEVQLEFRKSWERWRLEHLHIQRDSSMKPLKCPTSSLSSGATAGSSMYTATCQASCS
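Inverse agonists were sought by their lowering of basal cAMP reporter luciferase output in HEK293 cells stably carrying constitutively active human GLP-1R, after 24 h compound treatment.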
HEK293 tox: cytotoxicity in counter-screen for GLP-1R inverse agonists; HEK293 cAMP-luciferase reporter cells, luminescence, 24 h; Potency, µM (highest dose often 38.3 µM), for the others: at the top dose activity change, negative = inhibition, hits mostly inhibitors; 0.13% of 410,000 active;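 further: loss of luciferase light is scored as toxicity; potency means the concentration at half of the fitted maximal effect; on the % scale 0 is the no-effect control and ±100 the full control effect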
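Step one: seed cells (200 cells/uL, DMEM with 10% Nu serum, 1% pen-strep). Step two: 12-hour incubation at 37 deg C. Step three: pin 23 nL compound, incubate 24 hr. Step four: add luciferase reagent, read luminescence 12 min later.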
uPA surface inh: blocks generation of uPA at the cell surface. Potency, µM (top dose mostly 38.3 µM), inactives show top-dose activity change, negative = inhibition, usual class: inhibitors. 0.31% of 330,000 active. AID 540303. cell surface uPA generation assay, qHTS; active means well fitted inhibition curve with a large enough effect; inconclusive means small, poorly fitted or top-dose-only effect; inactive means no such curve, though single readings can be large or run the other way; tested in mouse RAW 264.7 cells; further: potency means the concentration at half of the fitted maximal effect; on the % scale 0 is the no-effect control and ±100 the full control effect; nearly all actives have a fitted effect of over 55% in size
MmCpn inh: blocks the Methanococcus maripaludis chaperonin Mm-Cpn; AID 504842; purified Mm-Cpn ATPase, ADP Transcreener TR-FRET; 0.031% of 330,000 active; Potency, µM (top dose mostly 76.9 µM), without a hit: at the highest dose activity, negative = inhibition, usual class: inhibitors; further: potency means the concentration at half of the fitted maximal effect; on the % scale 0 is the no-effect control and ±100 the full control effect; nearly all actives have a fitted effect of over 80% in size
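Measured: ADP formation by purified Mm-CPN. Conditions: 25 nM protein, 10 uM ATP, Tris pH 7.4 with Mg2+, K+ and DTT, 37°C for 30 min. Detection: Transcreener HTRF after 30 min at room temperature.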
CCT chaperon mod: modulators of cytosolic chaperonin (CCT/TRiC) activity; purified chaperonin ATPase assay, HTRF ADP detection, 30 min; 0.3% of 360,000 active; activity change, % (concentration not given with the values), hits read low; AID 651819; in the data active means activity change below about -30%; further: on the % scale 0 is the no-effect control and ±100 the full control effect
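Nucleotide hydrolysis assay: TRiC at 20–40 nM final (set by batch activity) with 10 uM ATP, 30 min at 37 °C, in presence of 76 uM compound. Detection by competitive ADP HTRF, 30 min ambient.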
GLP1R ag: agonists of human GLP-1 receptor; P43220; HEK293 GLP-1R CRE-luciferase, luminescence, 4-6 h; cells express a hypersensitive GLP-1R form; Potency, µM (top dose mostly 45.6 µM), for the others: at the top dose activation, most hits filed as activators; 0.007% of 380,000 active; AID 624172; further: potency means the concentration at half of the fitted maximal effect; % of control where 0% means no effect
* = called active by the depositor; ? = inconclusive; · = not tested or not shown; [ ] = remark or other dose. Hits are enriched below; roughly 2.2% of the tested compounds scored in any of these assays. Unless noted, the call rests on the fitted dose curve; in most records, active means well fitted curve in the direction sought with a large enough effect; inconclusive means small, poorly fitted or top-dose-only effect, or another doubt; inactive means no such curve, though single readings can be large; an effect the other way counts as inactive or inconclusive.

SMILES	GLP1R inv ag	HEK293 tox	uPA surface inh	MmCpn inh	CCT chaperon mod	GLP1R ag
S=C(c1ccc(-c2ccc(Cl)cc2Cl)o1)N1CCCCC1	10µM*	-3.5%	0.3%	0.6%	-0.6	5.4%
Oc1ccc(-c2nc3ccccc3s2)cc1	-2.2%	-7.2%	6.31µM*	-13.9%	2.0	2.5%
CCOc1ccc(N2C(=O)C(CC(=O)Nc3ccccc3)N(Cc3ccccn3)C2=S)cc1 (centres undefined)	?	-2.5%	-12.3%	0.8%	-0.7	-1.4%
Cc1cc(=O)[nH]c(SCC(=O)N2CCN(C(c3ccccc3)c3ccccc3)CC2)n1	5.62µM*	13.3%	-0.7%	1.6%	-2.2	-0.4%
O=C(Nc1cccc(Cl)c1)C1=Cc2cc(Cl)ccc2OC1	10µM*	-21.7%	1.5%	-0.6%	-3.3	-19.6%
CCN(CC)CCNC(=O)C(=O)NCC(c1cccnc1)N1CCN(c2ccccc2)CC1 (centres undefined)	12.3%	0.3%	·	·	·	·
O=C(NCCN1C(=O)S/C(=C\c2ccccc2F)C1=O)C1=COCCO1	1µM*	-29.4%	-11.1%	1.1%	4.2	5.7%
c1cncc(-c2nc(NCCCN3CCOCC3)c3c4c(sc3n2)CCC4)c1	11.2µM*	5.7%	0.5%	-16.3%	-2.7	21.9%
O=C(Nc1ccc2[nH]ccc2c1)c1ccccc1	?	7.9%	-8.1%	-2.8%	2.0	31.9%
Cc1ccc(OCC(=O)OCc2cc(=O)n3nc(C4CCCCC4)sc3n2)cc1C	11.6%	3.3%	·	·	·	·
COc1ccc(NC(c2ccc(F)cc2)c2nnc(-c3ccccc3Cl)o2)cc1Cl (centres undefined)	?	4.6%	·	·	·	·
CCc1cccc(C)c1NC(=O)CSc1nc2ccccc2nc1Cc1ccccc1	-5.1%	-1.1%	·	·	·	·
CCOc1ccccc1NC(=O)CNC(=O)Cc1ccccc1	-19.6%	-0.7%	-1.3%	1.7%	-42.8*	2.8%
OCCC1CN(Cc2cc(F)ccc2-n2cccn2)CCN1C1CCCC1 (centres undefined)	-7.2%	-15.5%	-9.0%	-0.4%	-30.4*	3.3%
CCCN(CCC)C(=O)Cc1coc2ccc3ccccc3c12	8.91µM*	-9.1%	0.6%	-1.3%	1.1	0.8%
CCN(CC)C(=O)Oc1ccc(Cl)c2cccnc12	-8.9%	0.6%	-1.0%	2.0%	-4.4	15.8%
O=C(Nc1ccc(S(=O)(=O)N2CCCC2)cc1)Nc1ccc(F)cc1F	?	-15.6%	6.8%	·	0.3	7.6%
O=C(NCCN1CCCCC1)c1ccc(Cn2c(SCc3ccccc3)nc3cccnc32)cc1	-20.5%	-12.1%	·	·	·	·
S=C(NNc1ccc2ccccc2c1)NC1CCCCC1	10µM*	?	-4.1%	1.0%	-3.6	0.3%
Cc1nn(C(C)(C)C)c(OC(=O)c2ccc3c(c2)OCO3)c1S(=O)(=O)c1ccccc1	10µM*	-5.7%	4.4%	-0.2%	-5.8	-5.9%
CN(C)S(=O)(=O)c1cccc(N=C2SCCN2Cc2ccccc2)c1	11.2µM*	14.6%	-1.2%	-1.9%	-3.9	19.0%
Cc1nn(CC(C)C)c(Cl)c1C(=O)N(c1ccc(Cl)cc1F)S(C)(=O)=O	8.91µM*	-11.8%	-5.6%	-0.3%	0.2	-3.2%
COc1ccc(CC2(CO)CCN(Cc3cccc4nccnc34)CC2)cc1	-1.8%[7.66 µM]	-4.4%[7.66 µM]	-1.3%	-13.6%	0.3	4.9%
O=C1CSC(=S)N1Cc1cccnc1	2.82µM*	?	-13.6%	1.1%	-4.1	-25.3%
Cc1cc(C)c(NC(=O)c2ccc3c(c2)NC(=O)C(C)S3)c(C)c1 (centres undefined)	?	-0.8%	10.9%	0.4%	-1.6	2.7%
SMILES	GLP1R inv ag	HEK293 tox	uPA surface inh	MmCpn inh	CCT chaperon mod	GLP1R ag
COc1ccc(CCN(C)C(=O)c2cccc(S(=O)(=O)N3CCN(c4ccc(F)cc4)CC3)c2)cc1OC	26.9%	-4.6%	?	·	1.6	10.2%
COC(=O)c1c(Oc2ccc(C(C)=O)cc2)nnc(-c2ccccc2)c1-c1ccccc1	?	-7.6%	·	·	·	·
COc1ccc(C2=Nn3c([n+](C)c4ccccc43)SC2)cc1	-24.7%	-16.1%	3.55µM*	-0.4%	-3.4	-0.7%
CCc1cccc(C)c1NC(=O)COCc1cc(-c2ccc3c(c2)OCO3)on1	-26.6%	5.1%	·	·	·	·
O=C(N/N=C/c1cc([N+](=O)[O-])ccc1O)c1cccc2cc[nH]c12	?	7.8%	4.47µM*	-0.7%	-2.4	-2.2%
COc1ccc(Cn2ccnc2SCC(=O)Nc2ccc(C)cc2C)cc1	-24.8%	-10.9%	·	·	·	·
Cc1ccc2c(CNCCc3ccco3)c(C(=O)O)n(Cc3ccc(F)cc3)c2c1	?	-17.2%	·	·	·	-2.0%
CCOc1ccccc1N(CC(=O)NCCSc1ccccc1)S(=O)(=O)c1ccccc1	?	-23.7%	·	·	·	·
NC(=O)C1CCN(c2nc(-c3cccc(Br)c3)cs2)CC1	·	·	·	-0.8%	·	·
CC[C@]1(O)C[C@H]2CN(CCc3c([nH]c4ccccc34)[C@@](C(=O)OC)(c3cc4c(cc3OC)N(C=O)[C@H]3[C@@](O)(C(=O)OC)[C@H](OC(C)=O)[C@]5(CC)C=CCN6CC[C@]43[C@@H]65)C2)C1	·	·	·	·	·	26.4%
Cc1ccc2c(c1)S/C(=C/c1ccc[n+](C)c1)N2CCO	?	-16.7%	-0.6%	-4.1%	-0.4	-3.9%
CCCCCCCN1C2=NCCN2c2ccccc21	5.62µM*	?	-25.7%	-2.1%	0.9	-3.0%
Cc1ccccc1OCc1nnc(SCc2cc(=O)c3cccc(F)c3[nH]2)n1C	-0.1%	4.2%	·	·	·	·
Cc1ccccc1NS(=O)(=O)c1ccc2[nH]cc(C(=O)NC3CCCCC3)c(=O)c2c1	10µM*	-22.5%	·	-1.1%	·	·
Cc1c(C(=O)N2CCN(C(c3ccccc3)c3ccccc3)CC2)oc2ccccc12	4.47µM*	19.0%	4.5%	-2.8%	1.4	-6.7%
S=C(Nc1ccc(Cl)c(Cl)c1)NC1CCN(Cc2ccccc2)CC1	3.16µM*	?	-13.3%	0.1%	-1.4	-21.6%
c1ccc2sc(-c3ccncc3)nc2c1	59.3%	4.0%	-5.7%	-0.1%	-0.8	26.0%
CN1CCN(c2ncnc3scc(-c4ccccc4Cl)c23)CC1	1.41µM*	0.0%	3.9%	0.5%	-0.8	-3.7%
COc1cc([N+](=O)[O-])ccc1NC(=O)N1CCC2(CC1)Nc1cc(F)ccc1-n1cccc12	11.2µM*	-21.2%	·	·	·	·
Cc1ccc(Sc2c(C)nn(C(C)(C)C)c2OC(=O)CC(C)C)cc1	?	-10.8%	·	·	·	·
Cc1cn(S(=O)(=O)c2ccc(F)c(Cl)c2)cn1	15.0%	-2.5%	·	·	·	-2.6%
COc1ccc(Cl)cc1NC(=O)CN(C)C(C)C(=O)NC(=O)NC1CCCCC1 (centres undefined)	3.16µM*	?	3.2%	-4.9%	-0.3	-15.0%
C[C@H](O)[C@@H]1CN2CCc3c([nH]c4ccc(-c5ccc6c(c5)OCO6)cc34)[C@@H]2C[C@@H]1N(C)C(=O)Nc1ccc(F)cc1	3.98µM*	?	·	·	0.4	-7.8%

Screens as filed in PubChem BioAssay.
